Compound activity as filed in PubChem.
Compounds with a hit are over-represented: about 9% of the library has one in this group of screens.
HPGD inh – blocks human HPGD enzyme activity. P15428. purified HPGD, NADH fluorescence kinetic, PGE2 substrate. Potency, µM, hits mostly inhibitors. 150,000 compounds, 4.3% hits. AID 894; active means well fitted inhibition curve with a large enough effect, not every such curve was filed as active; inconclusive means small, poorly fitted or top-dose-only effect, or another doubt; inactive means no such curve, though single readings can be large or run the other way
Target sequence (P15428 whole entry, looked up): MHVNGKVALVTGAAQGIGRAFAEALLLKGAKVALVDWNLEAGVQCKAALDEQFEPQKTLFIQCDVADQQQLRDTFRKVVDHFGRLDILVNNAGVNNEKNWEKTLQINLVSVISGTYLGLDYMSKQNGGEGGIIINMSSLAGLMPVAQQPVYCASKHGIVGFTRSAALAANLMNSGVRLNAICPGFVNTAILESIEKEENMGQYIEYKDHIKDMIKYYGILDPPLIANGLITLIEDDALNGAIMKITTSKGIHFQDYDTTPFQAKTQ
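20 nM HPGD preincubated 15 min at room temperature with compound in 50 mM Tris-HCl pH 8, 0.01% Tween 20. Started with 1 mM NAD+ and 30 uM prostaglandin E2; NADH fluorescence (360/450 nm) read 5 times over 30-s intervals, last minus first.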
KinaseGlo FLuc – counter-screen: inhibitors of Kinase-Glo firefly luciferase; Potency, µM (highest dose often 38.3 µM), most hits filed as inhibitors; Kinase-Glo luciferase, ATP luminescence, 8 min; 200,000 compounds, 0.28% hits; further: nearly all actives have a fitted effect of over 60% in size
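Compound is pinned into ATP-containing buffer (10 uM ATP, imidazole pH 7.2, 7 mM MgCl2). Kinase-Glo luciferase reagent is then added. Light output is recorded following an 8-min room-temperature incubation.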
IMPase Li inh – IMPase inhibition in cells with lithium potentiation; 210,000 compounds, 0.35% hits; Potency, µM (highest dose often 59.4 µM), actives largely listed as inhibitors; CHO-M1 cells, IP1 TR-FRET (IP-One), carbachol + lithium;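 further: IP1 builds up when IMPase is blocked and the TR-FRET signal falls; nearly all actives have a fitted effect of over 50% in size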
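Concentration–response in CHO-M1 cells, lithium-potentiated; 30 min at 37C. IP1 detected by competitive TR-FRET after 10 min lysis at RT. Hill-fitted AC50.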
Lamin A splicing – modulators of lamin A splicing; 200,000 compounds, 0.01% hits; HeLa LMNA splicing GFP/RFP minigene ratio, 48 h; Potency, µM (top dose mostly 46.1 µM), hits mostly inhibitors; active means well fitted inhibition curve with a large enough effect in the signal ratio, with a control signal flat, not every such curve was filed as active; inconclusive means small, poorly fitted or top-dose-only effect, or effect the other way, or a change in a side signal; the % refers to the signal ratio
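S3 HeLa cells stably expressing lamin A-EGFP splicing minigene plus DsRed2, 600 cells/well, 48 h compound exposure at 37C. Laser-scanning cytometry; analysed as GFP (500-530 nm)/RFP (575-640 nm) total intensity ratio; 0.5% DMSO vehicle.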
ALDH1A1 block – ALDH1A1 (human) enzyme inhibition; P00352; Purified ALDH1A1, NADH fluorescence, propionaldehyde substrate; Potency, µM (highest dose often 75.3 µM), most hits filed as inhibitors; 220,000 compounds, 7.3% hits; active means well fitted inhibition curve with a large enough effect, not every such curve was filed as active; inconclusive means small, poorly fitted or top-dose-only effect, or another doubt; inactive means no such curve, though single readings can be large or run the other way
Target sequence (P00352 whole entry, looked up): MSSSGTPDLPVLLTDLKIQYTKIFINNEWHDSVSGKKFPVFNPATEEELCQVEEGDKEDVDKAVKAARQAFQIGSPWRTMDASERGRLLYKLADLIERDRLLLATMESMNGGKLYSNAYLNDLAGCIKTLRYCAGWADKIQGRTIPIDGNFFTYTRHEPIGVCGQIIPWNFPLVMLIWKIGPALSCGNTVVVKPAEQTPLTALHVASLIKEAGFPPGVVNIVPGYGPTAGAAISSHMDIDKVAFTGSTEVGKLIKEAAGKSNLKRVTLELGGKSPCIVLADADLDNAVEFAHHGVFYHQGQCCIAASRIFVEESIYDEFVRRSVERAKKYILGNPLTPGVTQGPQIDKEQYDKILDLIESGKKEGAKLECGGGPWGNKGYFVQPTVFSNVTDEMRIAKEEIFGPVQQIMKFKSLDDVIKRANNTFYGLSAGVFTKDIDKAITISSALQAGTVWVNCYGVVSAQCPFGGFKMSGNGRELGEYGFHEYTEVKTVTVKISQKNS
Each line names hits and unclear results; the compound was inactive in the other large screens. Unless noted, the call rests on the fitted dose curve; in most records, active means well fitted curve in the direction sought with a large enough effect; inconclusive means small, poorly fitted or top-dose-only effect, or another doubt; inactive means no such curve, though single readings can be large; an effect the other way counts as inactive or inconclusive.

C/C=C(/C)C#N	none (no result: KinaseGlo FLuc, Lamin A splicing)
O=S(=O)(Nc1cccc(CO)c1)c1cccs1	ALDH1A1 block inconclusive (no result: HPGD inh, KinaseGlo FLuc, IMPase Li inh)
COC(=O)/C=C1\S/C(=N/N=C/c2ccccc2)NC1=O	HPGD inh 25µM
CCCCc1c(C)nc2ccccc2c1SCCC#N	ALDH1A1 block 7.1µM
Cc1ccccc1-c1ccc(Nc2ccc(N3CCOCC3)cc2)nn1	Lamin A splicing inconclusive, ALDH1A1 block 8.91µM
NNC(=O)c1nnn(-c2nonc2N)c1CN1CCc2ccccc2C1	ALDH1A1 block 4µM (no result: HPGD inh)
O=C1C(=O)N(Cc2cccc([N+](=O)[O-])c2)c2ccccc21	HPGD inh inconclusive, ALDH1A1 block 0.05µM
O=[N+]([O-])c1ccc(/C=N/NC(=S)Nc2ccccc2C(F)(F)F)o1	ALDH1A1 block inconclusive
O=C(CCCc1nc2ccccc2s1)NNC(=O)CCN1CCN(Cc2ccccc2)CC1	none (no result: HPGD inh)
Cc1ccc(S(=O)(=O)Nc2ccc(Br)cc2/C=N/n2cnnc2)cc1	ALDH1A1 block 28µM
CC(C)CC(=O)N[C@H](C(=O)N[C@H](C(=O)N[C@@H](CC(C)C)[C@H](O)CC(=O)N[C@@H](C)C(=O)N[C@@H](CC(C)C)[C@H](O)CC(=O)O)C(C)C)C(C)C	Lamin A splicing inconclusive
COc1ccc(-n2nc3c(c2NC(=O)C2CC2)CS(=O)C3)cc1 (stereo not given)	none
CC(SCc1ccccc1)C(=O)NN=C1CCN(C)CC1 (stereo not given)	ALDH1A1 block 1.3µM
O=C(COC(=O)c1nc(Cl)ccc1Cl)NCc1ccccc1	none (no result: HPGD inh, Lamin A splicing)
CCOC(=O)C1(C)/C(=N/Nc2ccccc2OC)C(=O)C(=O)N1c1ccccc1 (stereo not given)	ALDH1A1 block 24µM (no result: HPGD inh)
COc1ccc(OCc2nn3c(-c4cccc(OC)c4)nnc3s2)cc1	HPGD inh inconclusive
COCCn1c(=O)c(-c2ccc(F)cc2)nc2cnc(N(C)C)nc21	ALDH1A1 block inconclusive (no result: HPGD inh, KinaseGlo FLuc)
C=CCNC(=O)c1ccc(CNS(=O)(=O)c2ccc(NC(C)=O)cc2)cc1	HPGD inh 20µM
CC#CCOC(=O)C1=CCCN(C)C1	none (no result: Lamin A splicing)
COc1ccc2c(c1)c1nnc(SCC(=O)N3C(C)CCCC3C)nc1n2C (stereo not given)	HPGD inh 11µM, ALDH1A1 block inconclusive
COc1cc(OC)c(C#N)c(S(=O)Cc2ccccc2)c1 (stereo not given)	ALDH1A1 block 14.1µM
Cc1nn(-c2ccccc2)c(C)c1C(=O)OCC(=O)NC(=O)NC1CCCC1	none (no result: HPGD inh, KinaseGlo FLuc, IMPase Li inh)
COc1cc2c3nnc(-c4ccc(F)cc4)c-3cn(Cc3ccc(C)cc3)c2cc1OC	ALDH1A1 block 4.5µM
CCCCn1c(CN2CCN(c3cccc(Cl)c3)CC2)nc2c1c(=O)n(C)c(=O)n2C	Lamin A splicing inconclusive, ALDH1A1 block 16µM
Cn1c(=O)c2c(SCC(=O)NCc3ccco3)nc(-c3cccc(F)c3)nc2n(C)c1=O	none (no result: HPGD inh, KinaseGlo FLuc, IMPase Li inh, ALDH1A1 block)
O=C(C(=O)N1CCN(C(=O)c2ccco2)CC1)c1c[nH]c2ccccc12	none (no result: HPGD inh)
O=c1c(Cl)c(Cl)cnn1Cc1nnc(-c2ccc(Cl)cc2)o1	Lamin A splicing inconclusive, ALDH1A1 block 8.91µM (no result: HPGD inh)
COc1ccc(C2=NN(CN3C(=O)C(=O)c4ccccc43)C(c3ccc(OC)cc3)C2)cc1 (stereo not given)	Lamin A splicing inconclusive, ALDH1A1 block 0.112µM
CC(C)C1Cc2nc(Cl)c(C#N)cc2CO1 (stereo not given)	none (no result: HPGD inh, KinaseGlo FLuc, IMPase Li inh, Lamin A splicing)
O=C(O)CC1=C(O)C(=O)N(c2ccccc2)C1c1ccccc1 (stereo not given)	ALDH1A1 block 6.31µM
O=C(NCC1CCCO1)c1nn2cccnc2c1Cl (stereo not given)	HPGD inh 25µM
O=C(CCSCc1cccc(Cl)c1)NC1CCCC1	HPGD inh 14µM
COc1ccc(C(C[N+](=O)[O-])c2c(C)cc3ccccn23)cc1 (stereo not given)	ALDH1A1 block inconclusive (no result: HPGD inh)
COc1ccc(C(=O)CCNc2ccc(C)c(Cl)c2)cc1	ALDH1A1 block 3.2µM
COc1ccccc1NS(=O)(=O)c1cc(NC(=O)c2cccs2)ccc1N1CCCCC1	Lamin A splicing inconclusive
O=C(Nc1cnc(N2CCC(N3CCCCC3)CC2)c(C(=O)O)c1)c1ccc(Br)cc1	none (no result: HPGD inh, KinaseGlo FLuc, IMPase Li inh, ALDH1A1 block)
CCN(CC)S(=O)(=O)c1ccc2oc(C(=O)N3CCOCC3)c(C)c2c1	HPGD inh inconclusive
COC(=O)c1ccc(C#CC(NP(=O)(c2ccccc2)c2ccccc2)c2ccccc2)cc1 (stereo not given)	HPGD inh 25µM, ALDH1A1 block inconclusive (no result: Lamin A splicing)
CCOc1ccc(N2C(=O)C(Cl)=C(Nc3ccccc3O)C2=O)cc1	HPGD inh 25µM, ALDH1A1 block 14µM
CN(C)CCN1CCc2ccccc21	Lamin A splicing inconclusive, ALDH1A1 block inconclusive
Cc1cc(=O)n(C(C)C(=O)N2CCCc3ccccc32)c2c1c(C)nn2-c1ccccc1 (stereo not given)	none (no result: HPGD inh, KinaseGlo FLuc, IMPase Li inh, ALDH1A1 block)
COc1cc2c(cc1OC)CN(C(=O)CSc1nc(C)cc(C)c1C#N)CC2	ALDH1A1 block inconclusive
Cc1cc(C(=O)Nc2ccccc2C(=O)O)ccc1NC(=O)COc1cccc([N+](=O)[O-])c1	Lamin A splicing inconclusive, ALDH1A1 block inconclusive (no result: HPGD inh)
O=C(O/N=C1\CCS(=O)(=O)c2sccc21)c1ccccc1	ALDH1A1 block 13µM
Cc1cc(C(=O)OCC(=O)Nc2c(F)cccc2F)c(C)n1-c1ccccc1	none (no result: HPGD inh, Lamin A splicing)
Cc1ccc(NS(=O)(=O)c2ccc(Br)s2)cc1S(=O)(=O)N1CCOCC1	ALDH1A1 block 11.2µM (no result: HPGD inh, Lamin A splicing)
O=C(c1ccc(C(F)(F)F)cc1)N1CCCCC1	HPGD inh 2.8µM
Cc1cc(C(=O)Nc2ccccc2)oc1C	HPGD inh inconclusive, KinaseGlo FLuc 13µM, ALDH1A1 block inconclusive
Oc1ccccc1NCC(O)Cn1ccc2ccccc21 (stereo not given)	ALDH1A1 block 14.1µM (no result: HPGD inh, KinaseGlo FLuc, IMPase Li inh)
CCCCCc1nc2sc3c(c2c(=O)n1NC(=O)c1ccc([N+](=O)[O-])cc1)CC(C)(C)OC3	Lamin A splicing inconclusive, ALDH1A1 block 8.9µM
Cc1c(N=Nc2ccc(O)cc2)c(=O)n(-c2ccccc2)n1C	none (no result: HPGD inh, Lamin A splicing)
Cc1ccc(CN(C(=O)COc2ccc([N+](=O)[O-])cc2)c2ccccn2)cc1	none (no result: HPGD inh, KinaseGlo FLuc, IMPase Li inh, ALDH1A1 block)
O=C(Oc1ccc(C(=S)N2CCOCC2)cc1)c1ccc(Br)cc1	none
COc1cc(C(C)=O)ccc1OCCN1CCC(Cc2ccccc2)CC1	ALDH1A1 block inconclusive (no result: HPGD inh, Lamin A splicing)
Cc1ccc(S(=O)(=O)NC(=O)Nc2cc(C)ccc2F)cc1	Lamin A splicing inconclusive, ALDH1A1 block 28µM
Nc1nc(=O)c2[nH]cnc2n1O	none (no result: Lamin A splicing)
COc1ccc(C(=O)NCc2nnc(SCC(=O)Nc3cccc(F)c3)o2)cc1	ALDH1A1 block 9.46µM (no result: HPGD inh, Lamin A splicing)
Cc1ccccc1CSc1nc2c(c(=O)[nH]1)CCC2	HPGD inh 3.5µM, Lamin A splicing inconclusive
